Out of some 5,500 compounds screened, about 2,000 (36%) were called active. Not shown: some 18% with an inconclusive outcome. No stated cut-off is given here; in the data, active means normalized growth mostly below about 0.91 (no sharp cut-off); inconclusive means no clear call, values can overlap the other calls; inactive means mostly above about 0.92. This is one part of the list.
Test: chemical genetic growth profiling, strain panel (AID 1159580);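 further: tested at 20 µM; growth read once vehicle control cultures reached saturation at 30 °C; 1 = growth at the plate median or of vehicle wells; lower values mean less growth of the strain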
Conditions: growth OD
[1] = S. cerevisiae deletion strains, locus YDR150W, strain NUM1, hits give low values
[2] = S. cerevisiae deletion strains, locus YGR229C, strain SMI1, hits give low values
[3] = S. cerevisiae deletion strains, locus YMR307W, strain GAS1, hits give low values
[4] = S. cerevisiae deletion strains, locus YPL055C, strain LGE1, hits give low values
[5] = S. cerevisiae deletion strains, locus YAL013W, strain DEP1, hits give low values
[6] = S. cerevisiae deletion strains, locus YBR229C, strain ROT2, hits give low values
[7] = S. cerevisiae deletion strains, locus YDL101C, strain DUN1, hits give low values
[8] = S. cerevisiae deletion strains, locus YEL061C, strain CIN8, hits give low values
[9] = S. cerevisiae deletion strains, locus YGR078C, strain PAC10, hits give low values
[10] = S. cerevisiae deletion strains, locus YHR030C, strain SLT2, hits give low values
[11] = S. cerevisiae deletion strains, locus YHR087W, strain rtc3, hits give low values
[12] = S. cerevisiae deletion strains, locus YJL187C, strain SWE1, hits give low values
[13] = S. cerevisiae deletion strains, locus YJR043C, strain POL32, hits give low values
[14] = S. cerevisiae deletion strains, locus YJR075W, strain HOC1, hits give low values
[15] = S. cerevisiae deletion strains, locus YLR039C, strain RIC1, hits give low values
[16] = S. cerevisiae deletion strains, locus YLR058C, strain SHM2 (second series), hits give low values
[17] = S. cerevisiae deletion strains, locus YLR085C, strain ARP6, hits give low values
[18] = S. cerevisiae deletion strains, locus YLR262C, strain YPT6, hits give low values
[19] = S. cerevisiae deletion strains, locus YML094W, strain GIM5, hits give low values
[20] = S. cerevisiae deletion strains, locus YMR219W, strain ESC1, hits give low values
[21] = S. cerevisiae deletion strains, locus YMR263W, strain SAP30, hits give low values
[22] = S. cerevisiae deletion strains, locus YNL153C, strain GIM3, hits give low values
[23] = S. cerevisiae deletion strains, locus YNL298W, strain CLA4 (second series), hits give low values
[24] = S. cerevisiae deletion strains, locus YNL322C, strain KRE1, hits give low values
[25] = S. cerevisiae deletion strains, locus YNR030W, strain Alg12, hits give low values
[26] = S. cerevisiae deletion strains, locus YPL241C, strain CIN2, hits give low values
[27] = S. cerevisiae deletion strains, locus YPR135W, strain CTF4, hits give low values

Measured: normalized growth

Cc1ccc(C(=O)O[C@H](C(=O)O)[C@H](OC(=O)c2ccc(C)cc2)C(=O)O)cc1
inactive: S. cerevisiae deletion strains, locus YAL040C, strain CLN3, hits give low values 1.01 | S. cerevisiae deletion strains, locus YCL061C, strain MRC1 (second series), hits give low values 1 | [1] 1.01 | S. cerevisiae deletion strains, locus YDR363W, strain ESC2, hits give low values 1.03 | S. cerevisiae deletion strains, locus YER002W, strain NOP16, hits give low values 1.01 | [2] 1.01 | [3] 0.99 | S. cerevisiae deletion strains, locus YNL175C, strain NOP13, hits give low values 1 | S. cerevisiae deletion strains, locus YNL197C, strain WHI3, hits give low values 1 | S. cerevisiae deletion strains, locus YNL224C, strain SQS1, hits give low values 1 | S. cerevisiae deletion strains, locus YOR083W, strain WHI5 (second series), hits give low values 0.997 | [4] 0.999

Cc1ccc(C(=O)c2ccccc2[N+](=O)[O-])cc1
inactive: [5] 0.989 | [6] 0.99 | [7] 0.983 | [1] 0.957 | [8] 0.979 | [9] 0.982 | [10] 0.797 | [11] 0.964 | [12] 0.987 | [13] 0.99 | [14] 0.943 | [15] 0.913 | [16] 0.995 | [17] 0.9 | [18] 0.948 | [19] 0.96 | [20] 0.98 | [21] 0.98 | S. cerevisiae deletion strains, locus YNL128W, strain TEP1, hits give low values 1.01 | [22] 0.954 | [23] 0.934 | [24] 0.997 | [25] 0.939 | S. cerevisiae deletion strains, locus YOL006C, strain TOP1, hits give low values 0.779 | [4] 0.946 | [27] 0.8 | S. cerevisiae strains, strain wild type, hits give low values 1
active: [3] 0.622 | [26] 0.828

CCOC(=O)CSc1nnc(-c2cc(C(C)(C)C)nn2Cc2cccc(C)c2)n1C1CCCCC1
inactive: [5] 1.03 | [6] 0.989 | [7] 1.01 | [1] 1 | [8] 0.997 | [9] 1.01 | [2] 0.993 | [10] 0.92 | [11] 0.986 | [12] 0.994 | [13] 0.994 | [14] 0.98 | [15] 0.909 | [16] 0.99 | [17] 0.975 | [18] 0.901 | [19] 1.02 | [20] 0.998 | [21] 1 | [22] 1.02 | [23] 1 | [24] 0.994 | [25] 0.987 | [4] 1.03 | [26] 0.968 | [27] 1.01

— PubChem BioAssay AID1159580 (chemical genetic matrix, 2015)
